Screening data deposited in PubChem BioAssay by National Center for Advancing Translational Sciences (NCATS).
HepG2 tox = counter-screen for TGF-b inhibitors: cytotoxicity in HepG2 cells. HepG2 CAGA-GFP viability, ATP luminescence, 18 h. Potency, µM (series often up to 46.1 µM), most hits filed as cytotoxic. 410,000 tested, 0.76% active. AID 588856
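CellTiter-Glo luminescence gave cytotoxicity after 18 hours at 37 degrees C. The cells were HepG2 CAGA-GFP in 1% FBS DMEM, stimulated with 500 pg/mL TGF-beta after compound addition. %Activity was normalised to no-cell wells (complete cell-killing) and DMSO (no toxicity), and curves were fitted and classified.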
TGFb inhibitor = inhibitors of TGF-b signaling; AID 588855; Potency, µM (highest dose often 46.1 µM), actives largely listed as inhibitors; 410,000 tested, 1.2% active; HepG2 CAGA-GFP TGF-b/SMAD3 reporter, GFP fluorescence, 18 h; TGF-beta stimulated, 500 pg/mL final; note: nearly all actives have a fitted effect of over 65% in size
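Inhibition was scored as loss of TGF-beta-induced (500 pg/mL final, 18 hours, 37 degrees C) GFP in HEPG2 cells carrying a CAGA-GFP reporter, in DMEM with 1% FBS. Well GFP was summed per cell; Activity was normalised to unstimulated and stimulated DMSO wells, then concentration-response fitting.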
ATXN2 expr inh = ATXN2 expression inhibition | HEK-293 ATXN2-luciferase reporter, luminescence, 24 h | Potency, µM (highest dose often 57 µM), usual class: inhibitors | 360,000 tested, 0.72% active; note: nearly all actives have a fitted effect of over 55% in size
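ATXN2-luciferase reporter cells (luciferase flanked by upstream and downstream ATXN2 gene portions) were treated 24 h at 37 °C with compounds at up to 57 uM. SteadyGlo luminescence gave expression; GF-AFC fluorescence gave viability.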
ATXN viability = reduces viability in counter-screen for ATXN expression inhibitors; S2 cells (HEK-293 line with an ATXN2-luciferase reporter) viability, CellTiter-Fluor protease fluorescence, 24 h; Potency, µM (highest dose often 56.7 µM), actives largely listed as cytotoxic; 400,000 tested, 0.49% active; AID 651635; note: nearly all actives have a fitted effect of over 40% in size
TDP1 cell noCPT = qHTS for Inhibitors of human tyrosyl-DNA phosphodiesterase 1 (TDP1): qHTS in cells in absence of CPT. DT40 Tdp1-/- hTDP1 cells, no CPT, ATP luminescence, 48 h. Potency, µM (highest dose often 46.2 µM), hits mostly inhibitors. 420,000 tested, 15% active. AID 686978, 2013; note: nearly all actives have a fitted effect of over 55% in size
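Chicken DT40 Tdp1-/- cells stably complemented with human TDP1 were seeded at 400 cells/well with DMSO in place of 20 nM camptothecin. After compound pinning, cells grew at least 48 hr at 37 °C; viability read by CellTiter-Glo luminescence.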
DT40 TDP1 CPT = DT40-hTDP1 cell growth loss with CPT | 420,000 tested, 12% active | Potency, µM (series often up to 46.2 µM), usual class: inhibitors | AID 686979 | chicken DT40 Tdp1-/-;hTDP1 cells + 20 nM CPT, ATP luminescence, 48 h; note: nearly all actives have a fitted effect of over 55% in size
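Chicken DT40 Tdp1-/- cells stably complemented with human TDP1 were seeded at 400 cells/well in medium containing 20 nM camptothecin, exposed to pin-transferred compounds, and grown at 37 °C for at least 48 hr. Viability was read as ATP luminescence.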
Large screens that a line does not name were inactive. Shown are actives, neighbours in structure and some others; about 17% of the full set was active somewhere. Calls come from the whole dose curve; as a rule, active = well fitted curve in the direction sought with a large enough effect; inconclusive = small, poorly fitted or top-dose-only effect, or another doubt; inactive = no such curve, though single readings can be large; an effect the other way counts as inactive or inconclusive.

CC(C(=O)NCCc1ccc(Cl)cc1)n1c(=O)c2cccn2c2cccnc21 (centres undefined)	TGFb inhibitor inconclusive, TDP1 cell noCPT 18µM, DT40 TDP1 CPT inconclusive (no result: ATXN2 expr inh)
CC(=O)NC1=C(N(C)C2CCS(=O)(=O)C2)C(=O)c2ccccc2C1=O (centres undefined)	TGFb inhibitor inconclusive, ATXN2 expr inh inconclusive, ATXN viability inconclusive, TDP1 cell noCPT 9.2µM, DT40 TDP1 CPT 8.2µM
Cc1ccc(-c2csc3ncnc(N4CCN(C)CC4)c23)cc1C	TDP1 cell noCPT 12µM, DT40 TDP1 CPT inconclusive
Cc1nn(-c2ccccc2)c2sc(C(=O)Nc3ccc(Br)cc3)cc12	TDP1 cell noCPT 16µM, DT40 TDP1 CPT inconclusive
Cc1ncoc1C(=O)N1CCCC(C(=O)Nc2cccc(-c3ccc(F)cc3)c2)C1 (centres undefined)	TDP1 cell noCPT 18µM, DT40 TDP1 CPT inconclusive
CC(C)C(c1nnnn1Cc1ccccc1)N(CCCO)Cc1cc2cc3c(cc2[nH]c1=O)OCO3 (centres undefined)	TDP1 cell noCPT 16µM, DT40 TDP1 CPT inconclusive
CC1CCCN(C(=O)c2ccc(S(=O)(=O)N3CCC(c4nc5ccccc5s4)CC3)cc2)C1 (centres undefined)	TDP1 cell noCPT 6.5µM, DT40 TDP1 CPT 12µM
C=CCn1c(SCC(=O)NCC2CCCO2)nc2scc(-c3ccc(OC)cc3)c2c1=O (centres undefined)	TDP1 cell noCPT inconclusive, DT40 TDP1 CPT inconclusive
COc1cccc(N/C=C/c2onc(C)c2[N+](=O)[O-])c1	DT40 TDP1 CPT inconclusive
Cc1ccc(C)c(C(=O)Nc2nc3ccccc3[nH]2)c1	TDP1 cell noCPT 2.31µM, DT40 TDP1 CPT inconclusive
CN(C(=O)c1cccc(NC(=O)Cc2cccc(NC(=O)C3CCCN(C(=O)C4CCCC4)C3)c2)c1)C1CCC1 (centres undefined)	TGFb inhibitor inconclusive, TDP1 cell noCPT inconclusive, DT40 TDP1 CPT 16µM
O=C1NC(c2ccccc2)N=C2Oc3ccccc3C=C12 (centres undefined)	TDP1 cell noCPT 4.6µM, DT40 TDP1 CPT 4.6µM
O=C(c1sc2ccccc2c1Cl)N(Cc1ccccc1)C1CCS(=O)(=O)C1 (centres undefined)	TDP1 cell noCPT inconclusive
Nc1ccc2c(c1)CN1C(=O)c3ccccc3C1=N2	ATXN2 expr inh 13µM, ATXN viability inconclusive (no result: HepG2 tox, TGFb inhibitor, TDP1 cell noCPT, DT40 TDP1 CPT)
CCOc1ccc(/C=N/NC(=S)NC2CC3CC2C2C=CCC32)cc1 (centres undefined)	TGFb inhibitor inconclusive, TDP1 cell noCPT 16µM, DT40 TDP1 CPT 16µM
Cc1sc2ncn(CCC(=O)O)c(=O)c2c1C	none
Cc1ccc(NS(=O)(=O)c2ccc3c(c2)[C@H]2C=CC[C@H]2[C@@H](c2ccc(F)cc2)N3)cc1C	TGFb inhibitor 8.9µM, TDP1 cell noCPT 5.2µM, DT40 TDP1 CPT 8.2µM
CC[C@]12c3[nH]c4ccc(OC)cc4c3CCN1C(=O)C(CC(=O)NCc1cccc(C(F)(F)F)c1)C[C@@H]2C(=O)N1CCN(C(=O)c2ccco2)CC1 (some centres undefined)	TGFb inhibitor inconclusive, TDP1 cell noCPT inconclusive, DT40 TDP1 CPT inconclusive
Cc1cccc(-n2c3c(cc(-c4nc(-c5ccc(Cl)cc5)cs4)c2=O)C(=O)CC(C)(C)C3)c1	none
CCOC(=O)C1=CCN(S(=O)(=O)c2ccc(C)cc2)C1c1cccc(F)c1 (centres undefined)	TGFb inhibitor inconclusive, ATXN viability inconclusive, TDP1 cell noCPT 23.1µM, DT40 TDP1 CPT inconclusive
CN(C)c1ccc(C2C3=C(CCCC3=O)OC3=C2C(=O)CCC3)cc1	none
C=C1NN(C(C)C(=O)O)C(=O)N1c1ccc(OCc2ccccc2)cc1 (centres undefined)	none (no result: ATXN2 expr inh, ATXN viability)
N=c1n(CC(=O)c2ccc([N+](=O)[O-])cc2)c2ccccc2n1Cc1ccc(Cl)cc1	ATXN viability inconclusive, TDP1 cell noCPT 5.2µM, DT40 TDP1 CPT 2.9µM
O=C(O)c1cc(-n2[nH]c(=O)c3ccccc3c2=O)ccc1Cl	none
O=C(CCc1ccccc1)N/N=C\c1cc2c(cc1Br)OCO2	ATXN viability inconclusive, TDP1 cell noCPT inconclusive, DT40 TDP1 CPT inconclusive
CCN(CC)CCNC(=O)C(=O)Nc1c2c(nn1-c1ccc(F)cc1)CSC2	ATXN viability inconclusive
CCN1CCN(CC(=O)N/N=C/c2ccc(F)cc2F)CC1	none
O=[N+]([O-])c1cc2c(cc1C=Nc1ccccc1)OCO2	DT40 TDP1 CPT inconclusive
CSc1ccc(CN2C(=O)C(C)ON=C2c2ccccc2F)cc1 (centres undefined)	TDP1 cell noCPT inconclusive, DT40 TDP1 CPT inconclusive
